INS-1E GSIS act: GLuc luminescence reporter in INS-1E cells, primary screen for activators of glucose-dependent secretion of insulin; actives 0.61% (n = 370,000); INS-1E GLuc reporter insulin secretion, 2-3 h; activation, % at 16.6 µM;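 active = lowest replicate activation of at least 40%, so every replicate reaches that level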
ARNT-TACC3 inh: disrupts binding between human ARNT and TACC3; Q9Y6A5; AlphaScreen His-ARNT PAS-B/GST-TACC3 binding, luminescence; TACC3 fragment carries E629A point mutation; inhibition, % at 9.99 µM; actives 0.66% (n = 390,000);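 active = mean inhibition of replicates at least 50% and at least half of replicates each reaching 50%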
NRP1-CendR mod: NRP-1/CendR interaction modulation; O14786; FAM-RPARPAR peptide binding to NRP-1, fluorescence polarization; inhibition, % at 25 µM; actives 0.85% (n = 360,000); AID 602438;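 active = inhibition or corrected inhibition above about 18%, plus a signal ratio from 0.5 to 1.5, limit read from the data, passing the limit was not always enough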
iPSC survival up: increases survival of single human iPS cells. hiPSC single-cell survival, ATPlite luminescence; 100% = ROCK inhibitor wells, 0% = DMSO. survival enhancement, % at 20 µM. actives 0.044% (n = 360,000). AID 602274; in the data active = survival enhancement above about 18%;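 also: cells exposed to compounds for 16 hours before the ATP read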
ABCB6 inh MLPCN: inhibitors of human ABC transporter ABCB6. actives 0.19% (n = 360,000). fluorescence ratio to DMSO, % at 10 µM. AID 602162. K562-ABCB6 porphyrin accumulation, flow cytometry, 1 h; stronger effect = lower value;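 active = fluorescence ratio to DMSO below 75%, the collection mean minus 3 SD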;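 also: signal is porphyrin accumulated inside mitochondria; lower ratio means ABCB6 inhibition with less porphyrin fluorescence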
Target sequence (Q9NP58 whole entry, looked up): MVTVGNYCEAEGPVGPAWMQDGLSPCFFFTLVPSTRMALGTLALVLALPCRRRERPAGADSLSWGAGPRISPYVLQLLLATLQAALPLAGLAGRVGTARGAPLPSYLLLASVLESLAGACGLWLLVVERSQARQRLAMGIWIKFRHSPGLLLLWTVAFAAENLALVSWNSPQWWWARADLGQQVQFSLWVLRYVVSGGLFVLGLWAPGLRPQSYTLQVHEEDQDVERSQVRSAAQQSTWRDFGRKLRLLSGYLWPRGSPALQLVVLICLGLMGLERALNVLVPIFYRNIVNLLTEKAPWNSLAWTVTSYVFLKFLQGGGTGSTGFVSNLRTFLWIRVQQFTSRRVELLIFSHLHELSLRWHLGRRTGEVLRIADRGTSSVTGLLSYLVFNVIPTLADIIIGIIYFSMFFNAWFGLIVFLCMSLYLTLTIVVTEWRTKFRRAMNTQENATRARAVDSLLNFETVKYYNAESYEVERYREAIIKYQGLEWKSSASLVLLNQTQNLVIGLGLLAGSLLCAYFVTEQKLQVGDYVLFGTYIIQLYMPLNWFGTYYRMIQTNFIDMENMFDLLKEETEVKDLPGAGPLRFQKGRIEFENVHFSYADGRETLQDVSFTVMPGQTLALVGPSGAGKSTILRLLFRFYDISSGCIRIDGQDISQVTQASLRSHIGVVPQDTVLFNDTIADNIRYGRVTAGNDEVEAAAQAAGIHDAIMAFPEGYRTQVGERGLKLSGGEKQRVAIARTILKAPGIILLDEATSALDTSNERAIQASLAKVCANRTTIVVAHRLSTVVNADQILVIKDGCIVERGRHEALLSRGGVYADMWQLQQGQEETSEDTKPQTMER
Each line names hits and unclear results; the compound was inactive in the other large screens. An excerpt weighted towards active compounds, which were near 1.8% of everything screened.

O=C(c1ccc2c(c1)OCO2)N1CC(=O)N2[C@H](CO)[C@H](c3ccc(C#CC4CCCC4)cc3)[C@H]2C1	none (no result: ARNT-TACC3 inh, NRP1-CendR mod, iPSC survival up, ABCB6 inh MLPCN)
O=C(NCc1ccc(F)cc1)c1cc(C2CCCCN2C(=O)CCCc2ccccc2)on1 (stereo not given)	NRP1-CendR mod 49.3 (no result: ARNT-TACC3 inh)
C[C@H](CO)N1C[C@H](C)[C@@H](CN(C)Cc2ccc(C(=O)Nc3ccccc3N)cc2)Oc2ccc(N(C)C)cc2CC1=O	ARNT-TACC3 inh 45 (no result: NRP1-CendR mod, iPSC survival up, ABCB6 inh MLPCN)
C[C@H](CO)N1C[C@H](C)[C@H](CN(C)S(=O)(=O)c2ccccc2)Oc2ccc(N(C)C)cc2CC1=O	none (no result: NRP1-CendR mod, iPSC survival up, ABCB6 inh MLPCN)
CCOC(=O)C1=C(CSc2nccn2C)NC(=O)NC1c1cc(C)ccc1C (stereo not given)	NRP1-CendR mod 26
COc1ccc(NC(=O)C2CC2)cc1OC1CCCC1	none (no result: INS-1E GSIS act)
CCn1cc(C(=O)O)c(=O)c2cc(F)c(N3CCN(C(=S)NC(=O)c4ccc(Br)cc4)CC3)cc21	none (no result: ARNT-TACC3 inh)
CC1CC(C)CN(S(=O)(=O)c2cc3c4c(c2)CCN4C(=O)CC3)C1 (stereo not given)	NRP1-CendR mod 25
Cc1ccc(Nc2nnc(C(C)(C)C)c(=O)n2N)cc1	none
O=C(COc1ccccc1)N(Cc1cccc(F)c1)C1CCS(=O)(=O)C1 (stereo not given)	INS-1E GSIS act 51.4
O=C(Cn1cnc([N+](=O)[O-])n1)N/N=C/c1ccc(O)cc1O	ARNT-TACC3 inh 63
O=C(O)CCCC(=O)N1CCc2cc(S(=O)(=O)N3CCc4ccccc43)ccc21	NRP1-CendR mod 30
O=C(O)c1ccnc(C(=O)O)c1	ARNT-TACC3 inh 57
CCCCC1=CC2=CC(=O)C(C)(OC(=O)CC)C(=O)C2=CN1Cc1ccc(OC)cc1 (stereo not given)	NRP1-CendR mod 35.2
Cc1cc(Br)ccc1NC(=O)CNC(=O)c1cnn(C)c1	none
Cc1ccc(Cn2c(SCC(=O)Nc3cc(C)on3)nc3ccccc3c2=O)cc1	NRP1-CendR mod 28 (no result: INS-1E GSIS act)
O=S(=O)(c1cccs1)N1CN(C2CCCCC2)c2nc3ccccc3nc21	INS-1E GSIS act 80.3
CCCC(=O)Nc1ccc2c(c1)C(=O)N(C)[C@@H]1CC[C@@H](CC(=O)NCCN3CCCCC3)O[C@H]1CO2	none (no result: NRP1-CendR mod, iPSC survival up, ABCB6 inh MLPCN)
COc1ccc(C2=NN(C(=O)c3ccco3)C(c3cccs3)C2)cc1OC (stereo not given)	INS-1E GSIS act 81 (no result: ARNT-TACC3 inh)
CCCNC(=O)C[C@@H]1CC[C@H]2[C@H](COc3ccc(NC(=O)C4CCOCC4)cc3C(=O)N2C)O1	none (no result: NRP1-CendR mod, iPSC survival up, ABCB6 inh MLPCN)
CCn1c(C)nnc1SCC(=O)NC1CCCCCC1	NRP1-CendR mod 27
CC(Oc1ccccc1)C(=O)NNC(=O)c1ccccn1 (stereo not given)	ARNT-TACC3 inh 51.0 (no result: INS-1E GSIS act)
O=C(c1ncn(Cc2ccccc2)c1C(=O)N1CCN(c2ccccc2)CC1)N1CCN(c2ccccc2)CC1	none
COc1ccc(C=CC(O)CCN2CCC3CCC(C3)C2)cc1 (stereo not given)	NRP1-CendR mod 23.5 (no result: INS-1E GSIS act)
O=C(Cc1ccccc1)NCC(=O)N1CCN(c2ccccc2)CC1	NRP1-CendR mod 27
CC(C)(C)c1ccc(C#C[C@@H]2C=C[C@H]3OC(=O)CC/C=C/CCC(=O)OC[C@H]3O2)cc1	INS-1E GSIS act 95 (no result: ARNT-TACC3 inh, NRP1-CendR mod, iPSC survival up, ABCB6 inh MLPCN)
CN(C)CCCn1c2c3ccccc3ccc2c2oc(=O)c3ccccc3c21	INS-1E GSIS act 80
C[C@H]1CN([C@@H](C)CO)C(=O)c2cc(NC(=O)C3CC3)ccc2O[C@@H]1CN(C)S(=O)(=O)c1ccc(F)cc1	none (no result: ARNT-TACC3 inh, NRP1-CendR mod, iPSC survival up, ABCB6 inh MLPCN)
COc1cccc(C(NC(C)=O)c2nc(-c3ccc4ccccc4c3)cs2)c1 (stereo not given)	none (no result: ARNT-TACC3 inh)
CCCc1cc2c(OC)ccc(O)c2c(=O)n1C	INS-1E GSIS act 53.3 (no result: ARNT-TACC3 inh, NRP1-CendR mod, iPSC survival up, ABCB6 inh MLPCN)
COc1ccc(/C(C)=N/NC(=O)c2ccncc2)cc1	ARNT-TACC3 inh 47
CCNc1nc(NC(C)C)nc(N(C)C#N)n1	INS-1E GSIS act 57.8
Cc1cc(C)c(S(=O)(=O)/N=C2\C=C(NS(=O)(=O)c3ccccc3)C(=O)c3ccccc32)c(C)c1	NRP1-CendR mod 28
O=C(C[C@H]1C[C@@H]2c3cc(NC(=O)C4CCOCC4)ccc3O[C@@H]2[C@H](CO)O1)NCc1ccncc1	none (no result: NRP1-CendR mod, iPSC survival up, ABCB6 inh MLPCN)
O=C(O)C1CCN(C(=O)CSc2nc3ccccc3c(=O)n2Cc2ccccc2)CC1	INS-1E GSIS act 43
CCCCCCCCCCCCCCCC[n+]1ccc(C(N)=O)cc1	none
Cc1ccc2oc(C(=O)NCC3CCOCC3)c(C)c2c1	NRP1-CendR mod 25.6 (no result: ARNT-TACC3 inh)
CC(C)(C)C(=O)COC(=O)c1cc(-c2ccncc2)nc2ccccc12	NRP1-CendR mod 27.2
Cc1cc[n+](-c2[nH]c(=O)sc2/C=N/NC([S-])=Nc2ccccc2)cc1	NRP1-CendR mod 55
Cc1ccc(C(=O)Nn2cnnc2)cc1[N+](=O)[O-]	NRP1-CendR mod 26
Cc1nc(N2CCOCC2)nc(N2CCCCC2)c1[N+](=O)[O-]	none
CC(C)C#Cc1cnc2c(c1)C(=O)N([C@H](C)CO)C[C@@H](C)[C@H](CN(C)C(=O)Nc1ccccc1)O2	none (no result: NRP1-CendR mod, iPSC survival up, ABCB6 inh MLPCN)
Cc1nc(N2CCOCC2)nc(N2CCCC2)c1[N+](=O)[O-]	INS-1E GSIS act 53
CC(=NNC(=O)c1ccncc1)c1ccc2ccccc2c1O	none
O=C1N/C(=C/c2cccn2-c2ccc(F)cc2)C(=O)N1Cc1ccccc1F	NRP1-CendR mod 43 (no result: ARNT-TACC3 inh)
O=C([C@@H]1CC=C[C@@H]2CCN(C3CCCCC3)C(=O)[C@@H]21)N1CCN(c2ccccc2)CC1	NRP1-CendR mod 23.4
CC(C)(C)c1nnc(N/N=C/c2cc(Br)ccc2O)n(N)c1=O	ARNT-TACC3 inh 58
C#CCOCCOCCOCCNc1nc(N2CCN(C(=O)CCCCCCCCCCNC(=O)[C@@H](CCSC)n3cc(CCO)nn3)CC2)nc(N2CCN(C(=O)CCCCCCCCCCNC(=O)[C@H](CO)n3cc(CCCCCN)nn3)CC2)n1	none (no result: INS-1E GSIS act)
Cc1ccc(S(=O)(=O)N(C)C[C@@H]2OCCCC[C@H](C)Oc3ccc(NC(=O)NC(C)C)cc3C(=O)N([C@H](C)CO)C[C@@H]2C)cc1	none (no result: NRP1-CendR mod, iPSC survival up, ABCB6 inh MLPCN)
Cc1nc2ccccc2c2oc(C(=O)N3CCC(N4CCCCC4)CC3)cc12	none (no result: INS-1E GSIS act)
CO[C@H]1CN(C)C(=O)c2ccc(NC(=O)Nc3c(C)noc3C)cc2OC[C@H](C)N(CC2CC2)C[C@@H]1C	none (no result: ARNT-TACC3 inh, NRP1-CendR mod, iPSC survival up, ABCB6 inh MLPCN)
CCSc1nc2sc3c(c2c(=O)n1CC)CC(C)(C)OC3	none (no result: INS-1E GSIS act)
COc1ccccc1NS(=O)(=O)c1ccc(C(=O)N2CCCC(C(F)(F)F)C2)cc1 (stereo not given)	none
C[C@H](CO)N1C[C@H](C)[C@@H](CN(C)Cc2ccccc2)Oc2ccc(NC(=O)C3CCCCC3)cc2CC1=O	none (no result: NRP1-CendR mod, iPSC survival up, ABCB6 inh MLPCN)
C/C=C/c1ccccc1[C@H]1[C@@H](CO)N(C(=O)Nc2ccccc2)[C@H]1C#N	none (no result: ARNT-TACC3 inh, NRP1-CendR mod, iPSC survival up, ABCB6 inh MLPCN)
CCCN(C(=O)Cn1c(C(F)(F)F)nc2ccccc21)C1CCS(=O)(=O)C1 (stereo not given)	NRP1-CendR mod 45
CC(C)NC(=O)N(C)C[C@H]1Oc2ccc(N(C)C)cc2CC(=O)N([C@H](C)CO)C[C@@H]1C	none (no result: NRP1-CendR mod, iPSC survival up, ABCB6 inh MLPCN)
C[C@H]1CN([C@@H](C)CO)C(=O)c2cc(C#CC3CCCC3)cnc2O[C@@H]1CN(C)S(=O)(=O)c1cccc(F)c1	none (no result: NRP1-CendR mod, iPSC survival up, ABCB6 inh MLPCN)
CCCc1cc(CCC)n2nc(N)nc2n1	none (no result: ARNT-TACC3 inh)
Cn1c(=O)c2c(ncn2Cc2ccc(Cl)cc2)n(C)c1=O	none

High-throughput results from PubChem BioAssay.
